Compounds without any hit were thinned out: in the full panel of roughly 83,000, 20% have a hit.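 Cells were grown in 96-well plates and exposed to the test compound at a single concentration for 48 hours; results are reported as percent growth, with values below 10 considered active.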 A number with no mark means an inactive call. Active and inactive are the calls of the source.

Our source for the growth values is PubChem BioAssay (NCI).

This test relates to EKVX NSCLC. Kind of test: NCI-60 one-dose screen, 48 h (100 = growth as untreated, 0 = no growth, -100 = all killed). The following applies: 10 µM unless noted.
In the case of `C#C[C@]1(O)CC[C@H]2[C@@H]3CC=C4c5sc(N(C)c6ccccc6)nc5CC[C@]4(C)[C@H]3CC[C@@]21C`, the growth was 103%.

As to `CC(=O)c1c([Si](C)(C)C)c2cc(C#N)ccn2c1C(=O)c1ccc(Br)cc1`, the growth was 86.9%.

On to `O=C(CSc1nc2ccccc2c(=O)n1-c1ccc(Cl)c(Cl)c1)Nc1ccc(S(=O)(=O)Nc2ccc(Cl)nn2)cc1`, for which the growth is 94.5%.

`C#CCN(C)CCCOc1ccc(NCc2ccc(/C=C/C(=O)NO)cc2)cc1Cl`: the growth is 16.3%.

With `O=C(NNc1nc2cc(F)cc(F)c2n2cccc12)c1cccnn1`, the growth was 9.18% (active).

Turning to `COc1ccc(/C(=N\NC(N)=S)c2ccc(Cl)cc2)cc1OC`, the growth was 50.8%.

For `COc1ccc(-c2c(C(N)=O)c(N)n(Cc3nc4ccccc4[nH]3)c(=O)c2C#N)c(OC)c1`, the growth is 95.4%.

Consider `Cc1cc(Br)ccc1-n1cc(C#N)c(N)c1C(=O)c1ccc(Br)cc1`, for which the growth is 97.8%.

Consider `CN1CCN(Cc2ccc(NC(=O)c3cncc(C#Cc4cnc(N)nc4)c3)cc2C(F)(F)F)CC1`, for which the growth was 43.9%.

Consider `CCOC(=O)c1c(NC(=O)c2ccc(C(F)(F)F)cc2)sc2c3c(ccc12)OCN(C)C3`, for which the growth is 79.5%.

Regarding `O=C1CSC(c2cn(-c3ccccc3)nc2-c2ccc(Cl)cc2)N1c1ccccc1` (centres undefined), the growth is 98.8%.

`COc1ccc(-c2c3c(cn2Cc2cccc(OC)c2)-c2oncc2CCC3)cc1`: the growth was 97.6%.

Turning to `C#C[C@]1(O)CC[C@H]2[C@@H]3CC=C4c5sc(Nc6ccc(C)cn6)nc5CC[C@]4(C)[C@H]3CC[C@@]21C`, the growth was -21.7% (active).

Turning to `CCCCCCOC(=O)c1cc(-c2ccc(F)cc2)nc2ccccc12`, the growth was 96.8%.

Regarding `CN1CCN(c2ccc(Nc3nc(NCCNS(=O)(=O)c4ccccc4)c4sccc4n3)cc2)CC1`, the growth is 95.2%.

Turning to `CN1CCN(Cc2ccc(NC(=O)c3cncc(C#Cc4cnc5ccc(O[C@@H]6CCOC6)nn45)c3)cc2C(F)(F)F)CC1`, the growth is -85.8% (active).

`CC(C)(C)Nc1nc2c(OCCc3ccccc3)cccn2c1-c1ccc([N+](=O)[O-])cc1`: the growth is 41.8%.

Turning to `N#Cc1c(-c2cccs2)cc(-c2cnccn2)nc1SCC(=O)N/N=C/c1ccc(Cl)cc1`, the growth was 93.5%.

As for `CN(C)CCCOc1ccc(C(=C(c2ccccc2)C2CCCC2)c2ccc(OCCCN(C)C)cc2)cc1`, the growth was -82.2% (active).

Consider `N#Cc1nc(-c2ccc(Cl)cc2)oc1N1CCC(S(=O)(=O)N2CCOCC2)CC1`, for which the growth was 105%.

In the case of `CC(=O)C1=C(C)NC(NNc2ccccc2)=NC1c1ccc([N+](=O)[O-])cc1` (centres undefined), the growth was 80%.

For `COC(=O)c1ccc(NC2=C(Cl)C(=O)C(C)=C(C)C2=O)cc1`, the growth is 53.2%.

`C=C(C=O)[C@@H]1CC[C@]2(C(=O)O)CC[C@]3(C)C(CC[C@@H]4[C@@](C)(CCC#N)[C@H](C(=C)C=O)CC[C@]43C)[C@@H]12` (some centres undefined): the growth was 100%.

As for `CCOC(=O)C1=C(C)NC(C)=C(C(=O)OC(C)C)C1c1cccc(C#N)c1` (centres undefined), the growth is 90.7%.

`CC1(C)CC[C@]23CC[C@]4(C)[C@H](CC[C@@H]5[C@@]6(C)CC[C@H](NCO)C(C)(C)[C@@H]6CC[C@]54C)[C@H]2[C@H]1OC3`: the growth is 93.9%.

In the case of `COc1ccc(C(=NNS(=O)(=O)c2ccc(C)cc2)c2ccccc2)cc1OC`, the growth is 95.4%.

For the compound `COc1cccc2c1C=CC1(O2)Oc2cccc(OC)c2C=C1C` (centres undefined), the growth is 47.7%.

Take `Cc1csc(/N=C(N)/N=C(\N)c2cccnc2)n1`: the growth was 82.8%.

With `Cc1ccc(/C=N/Nc2nc(Nc3ccccc3)nc(Nc3ccc(S(N)(=O)=O)cc3)n2)cc1`, the growth was 78.1%.

Turning to `CCCC[n+]1ccc(SCC(=O)n2ccc3ccccc32)c2ccccc21`, the growth is 88.1%.

Take `O=[N+]([O-])c1ccc(NC(=S)NNC(=S)Nc2ccc(Br)cc2)cc1`: the growth is 83.5%.

`CCOP(=O)(OCC)OC[C@]12CCC(C)(C)CC1C1=CC[C@@H]3[C@@]4(C)CCCNC(C)(C)[C@@H]4CC[C@@]3(C)[C@]1(C)CC2` (some centres undefined): the growth was 69.7%.

For `CNC(=O)Nc1ccc(Nc2cc(-c3ccc(-n4cccn4)cc3)[nH]n2)c(C)c1`, the growth was 109%.

As to `O=C(CCCCCCNC(=O)c1csc(Br)n1)NO`, the growth was 53.3%.

As for `NS(=O)(=O)c1ccc(Nc2nc(N/N=C/c3ccc4c(c3)OCO4)nc(Nc3ccccc3)n2)cc1`, the growth was 73.2%.

As for `CCc1cc2c(cc1Cl)nc1c(=O)[nH]c(=O)nc-1n2CCOCC(C)C`, the growth was 68.1%.

With `COc1cc(C(=O)c2cc(C(C)=O)c3cccc(C)n23)cc(OC)c1OC`, the growth was 53.6%.

With `Nc1ncc(-c2ccc3ncnc(NCc4ccccc4)c3c2)cn1`, the growth is 23.5%.

With `COc1ccc2c(c1)c(-c1nn3cc(-c4ccncc4)nc3s1)cn2C`, the growth is 77.6%.
